# aSyn 5UTR inh – 5' untranslated region of α-synuclein, MLPCN primary screen; alpha-synuclein 5'UTR reporter, inhibitor activity; inhibition, % (tested at 7.5 µM); 300,000 compounds, 0.82% hits; AID 1813; in the data active means inhibition above about 60%;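 further: H4 neuroglioblastoma cells stably carrying SNCA 5'UTR luciferase fusion; 0% = DMSO wells and 100% = positive control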
# Mdm2 MdmX PPI – inhibitors of human Mdm2/MdmX interaction; O15151+Q00987; SaOS-2 split-luciferase Mdm2/MdmX complementation, luminescence; inhibition, % at 8 µM; 330,000 compounds, 3% hits; AID 485346;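 active means inhibition of at least 50% at 8 µM in the primary screen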
# Jurkat NFkB inh – lowers PMA/ionomycin-induced NF-kB signal in Jurkat cells; PMA/ionomycin-induced NF-kB luciferase reporter, luminescence; inhibition, % at 4 µM; 330,000 compounds, 0.53% hits; AID 435003; in the data active means inhibition above about 50%
# 697 NFkB inh – lowers PMA/ionomycin-induced NF-kB signal in 697 B cells; 697 B-cell NF-kB luciferase reporter, 16 h; 330,000 compounds, 0.33% hits; inhibition, % at 4 µM; in the data active means inhibition above about 35%
# Gli-Sufu block – Gli-Sufu pathway antagonism | Sufu-KO-LIGHT fibroblasts, Gli luciferase reporter luminescence | inhibition, % at 5 µM | 340,000 compounds, 0.74% hits | AID 588413;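 active means inhibition above about 55%, limit read from the data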;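 further: 0% = DMSO-treated cells and 100% = wells with medium but no cells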
# CSC inhib – cancer stem cell inhibition | inhibition, % at 7.5 µM | cancer stem cell-like cells viability, luminescence | AID 2717 | 300,000 compounds, 1.1% hits; in the data active means inhibition above about 75%; tested in HMLE shEcad cells
# Gli-Sufu confirm – Gli-SUFU antagonism confirmation, single concentration. shares compounds with Gli-Sufu block. Sufu-KO-LIGHT cells, Gli luciferase reporter, luminescence. inhibition, % at 5 µM. 2,500 compounds, 40% hits. AID 602428;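 active means mean inhibition at 5 µM reaching about 45%, limit read from the data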;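 further: plate controls were DMSO-treated cells for no effect and wells lacking cells for full effect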
# Gli cytotox – cytotoxicity counter-screen for Gli-SUFU antagonists; shares compounds with Gli-Sufu block; Sufu-KO-LIGHT cells cytotoxicity, ATP luminescence; 2,500 compounds, 32% hits; AID 651994; cytotoxicity, % at 5 µM;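 active means mean cytotoxicity at 5 µM above about 25%, limit read from the data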;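 further: cells exposed to compound overnight for roughly 16 to 18 hours; plate controls were DMSO wells with cells for no effect and medium without cells for full effect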
# Wnt3a cs – counter-screen for Gli-SUFU antagonists: Wnt3a reporter inhibition. shares compounds with Gli-Sufu block. inhibition, % at 6.25 µM. Wnt-LIGHT cells, Wnt3a-driven luciferase reporter, luminescence. 2,500 compounds, 20% hits;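 active means mean inhibition above about 25%, limit read from the data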
# Starred values were filed as active, the others as inactive; / = no result given. Most compounds without a hit are left out; they make up all but 4.5% or so of the library.
SMILES,aSyn 5UTR inh,Mdm2 MdmX PPI,Jurkat NFkB inh,697 NFkB inh,Gli-Sufu block,CSC inhib,Gli-Sufu confirm,Gli cytotox,Wnt3a cs
CCN1CCN(Cc2ccc(NC(=O)c3cc(NC(=O)c4ccc5n[nH]nc5c4)cc(OC)c3)cc2C(F)(F)F)CC1,22,-20,0,-4,26,-7,/,/,/
COc1ccc(CCNC(=O)NCCc2c[nH]c3ccccc23)cc1OC,2,14,-9,2,5,-7,/,/,/
COCC(=O)N1CCC(Oc2ccc(C(=O)NCCCn3cccn3)cc2)CC1,1,-8,-13,2,53,11,21,7,5
COc1ccc(N2CCN(C(=O)C(Cc3ccccc3)NC(=O)c3ccccc3)CC2)cc1 (centres undefined),/,/,/,/,27,/,/,/,/
CC1(C)CC(=O)C(/C=N/c2ncccc2C(=O)O)=C(O)C1,10,2,8,17,10,-5,/,/,/
COc1ccc(CN2CCN(C(=O)CN3C(=O)C4C5C=CC(C5)C4C3=O)CC2)c(OC)c1OC (centres undefined),3,14,6,-28,62*,-10,19,21,-3
Cc1nc2ncccn2c1-c1csc(Nc2ccc(N(C)C)cc2)n1,70*,/,/,/,62*,/,57*,45*,-90
O=C(Cc1ccc(Br)cc1)N(Cc1ccccc1)c1ccccn1,-5,2,-1,15,4,0,/,/,/
COc1ccc(-c2cc(C(F)(F)F)nc(N3CCN(C)CC3)n2)cc1,8,4,1,10,7,3,/,/,/
CCCCC(=O)Nc1nc(C)c(-c2csc(Nc3cc(OC)ccc3OC)n2)s1,45,39,1,-8,95*,81*,33,25,17
CCc1cc(C(=O)N2CCCC(N3CCN(c4cccc(C(F)(F)F)c4)CC3)C2)n(C)n1 (centres undefined),26,-2,11,-68,55*,10,30,17,-29
Cc1ccc(C)c(Oc2cc(NC(=O)CCCn3nc(C)c([N+](=O)[O-])c3C)cc([N+](=O)[O-])c2)c1,18,15,6,1,50,8,17,12,-20
Cc1nc2scc(-c3ccccc3)c2c(=O)n1N,2,0,2,17,-111,/,/,/,/
CC(=O)Nc1ccc(NC(=O)C(C)Oc2ccc(C)nc2[N+](=O)[O-])cc1 (centres undefined),/,-7,0,21,-1,/,/,/,/
O=C(NNc1c2ccccc2nc2ccccc12)c1ccc(O)cc1,-14,28,-7,-9,28,7,/,/,/
CCCCOC(=O)c1ccc(NC(=S)NC(=O)c2c(Br)c(C)nn2C)cc1,-22,8,8,-4,34,-1,/,/,/
FC(F)(F)c1cnc(Sc2nnc(-c3cccs3)n2CC2CCCO2)c(Cl)c1 (centres undefined),0,14,-5,5,51,2,11,24,-28
CCOC(=O)[C@H]1[C@H]2COc3ccc(OC)cc3[C@@H]2N2C(=O)c3cc(OC)c(OC)cc3NC(=O)[C@@]12C,/,4,7,-6,99*,14,18,-9,13
O=C(O)c1ccc(COc2ccccc2Cl)cc1,-15,-5,-15,3,0,8,/,/,/
COc1ccc(NC(=O)COCC(=O)Nc2ccc(C)cc2)cc1,18,-2,7,5,54,-14,21,13,-2
Cc1ccc(C2(C)NC(=O)N(CC(=O)NNC(=O)c3ccccc3F)C2=O)cc1 (centres undefined),/,22,-10,3,46,/,/,/,/
CC(=O)c1ccc(N2CCN(c3ccc(C(F)(F)F)cn3)CC2)cc1,19,/,/,/,52,5,52*,11,-58
C[C@H](CO)N1C[C@H](C)[C@@H](CN(C)S(=O)(=O)c2ccc(Cl)cc2)Oc2ccc(NS(=O)(=O)c3ccccc3)cc2CC1=O,/,14,-1,-3,58*,-6,10,-12,-22
O=C(NCC(c1cccs1)N1CCOCC1)c1ccc(Cl)c([N+](=O)[O-])c1 (centres undefined),-16,-33,-4,-6,1,-2,/,/,/

# Source: PubChem
